# Inconclusive results are not listed. A number with no mark means an inactive call. Calls come from the whole dose curve; as a rule, active = well fitted cell-killing curve with a large enough effect; inconclusive = small, poorly fitted or top-dose-only effect, or effect the other way; inactive = flat fitted curve, though single readings scatter.
# System: CAOV3
# Assay: Primary qHTS to identify gynecologic anti-cancer compounds using libraries of approved drugs and bioactive compounds (AID 1345084); note: nearly all actives have a fitted effect of over 55% in size
# Settings: Gynecologic cancer cell panel viability, ATPlite luminescence, 48 h; series mostly up to 57.5 µM; activity change, negative = cytotoxicity: at the top concentration
# Text: National Center for Advancing Translational Sciences [NCATS] Assay Overview: Chemotherapeutic drug responses vary from cancer to cancer and from patient to patient. These variations could be caused by a number of factors including patient genomic background, tumor mutations, tumor heterogeneity, and aspects of drug treatment. Chemotherapeutic drug resistance is also a common issue and can lead to ineffective treatment and patient death. Here we have profiled the cell killing effects of thousands of compounds to characterize the responses in three gynecological cancers, identify cancer-selective compounds, and understand the diversity of responses to these compounds from pan-cancer suppressors to single cell line selective compounds. In this assay, we screened a 7,914 compound drug library that included approved drug and bioactive compounds in six ovarian, three cervical, and […] placental cancer cell lines using the ATPlite assay for cell viability. […] The cervical cancer cell lines included HeLa, Ca Ski, and C-33 A. The placental cancer cell lines included JEG-3. HEK 293T cells were used as the control cell line to determine the selectivity index. ATPlite is a luminescence based assay reliant on the conversion of a luciferase substrate to light in the presence of ATP. As a cytotoxic compound will suppress growth and decrease the number of cells, the concentration of ATP will decrease, and less light signal will be detected in the well.
# Assay Protocol Summary: 1,000 cells in 4 uL of media were dispensed into white, solid bottom 1536-well plates using a Multidrop Combi (Thermo Scientific). The Assay plates were incubated for 16 hours at 37 C with 5% CO2 in assay plates, followed by the addition of 23 nL of DMSO or drug dissolved in DMSO. Each compound was assayed in five concentrations (0.092, 0.46, 2.3, 11.5, and 57.5 uM), using the automated Wako 1536 Pin Tool workstation and incubated at 37 C with 5% CO2 48 hours. 4 uL of ATPlite, the ATP monitoring reagent, was then added to the each well of the assay plates using the Multidrop Combi reagent dispenser followed by incubation for 15 minutes at room temperature. The resulting luminescence was measured using the ViewLux plate reader.
# % is set by controls: 0 for no effect and ±100 for the full control effect.
row,Structure (SMILES),"activity change, negative = cytotoxicity"
1,CC(C)(C)c1cc(CN2CCN(CC(O)c3ccc(Cl)cc3)CC2)cc(C(C)(C)C)c1O (stereo not given),6.81%
2,COc1cc(/C=C/C(=O)O[C@H]2[C@H](O)[C@@H](CO)O[C@@]2(CO)O[C@H]2O[C@H](COC(=O)c3ccc(O)cc3)[C@@H](O)[C@H](O)[C@H]2O)cc(OC)c1OC,10.6% [at 25.3 µM]
3,C=C1CCC2C(OC(=O)C2(O)COC(C)=O)C2C(=C)C(O)CC12 (stereo not given),2.26% [at 38.5 µM]
4,C[C@]12CCC(=O)C=C1[C@@H](O)C[C@@H]1[C@@H]2[C@@H](O)C[C@@]2(C)[C@H]1CC[C@]2(O)C(=O)CO,2.61%
5,Nc1nc(CC(=O)Nc2ccc(CCNCC(O)c3ccccc3)cc2)cs1 (stereo not given),19.4%
6,C/C=C/C=C/C=C/C(=O)O[C@@H]1C=C(CO)C(O)(C(=O)O)[C@@]2(C)CCCC(C)(C)[C@H]12 (stereo not given in full),-2.74% [at 25.3 µM]
7,CC1=CC(=O)C2C(C)(C)CC(O)CC2(C)C1CO (stereo not given),19.1%
8,COCCCNCC1COc2ccccc2O1 (stereo not given),-8.16%
9,CC1CCC23COC(=O)C2=CC(O)CC3C1(C)CCC1=CC(=O)OC1O (stereo not given),0.578% [at 38.5 µM]
10,CC1OC(OC2C(O)C(C(=O)O)OC(OC3CCC4(C)C(CCC5(C)C4C=CC4=C6CC(C)(C)CC(O)C6(C)CCC45C)C3(C)C)C2OC2OCC(O)C(O)C2O)C(O)C(O)C1O (stereo not given),25.6% [at 11.6 µM]
11,C[C@@H]1O[C@@H](O[C@@H]2[C@@H](O)[C@@H](O)[C@H](O[C@@H]3[C@@H](O)[C@@H](O[C@]4(CO)O[C@H](CO)[C@@H](O)[C@@H]4OC(=O)/C=C/c4ccc(O)cc4)O[C@H](CO)[C@H]3OC(=O)/C=C/c3ccc(O)cc3)O[C@H]2C)[C@H](O)[C@H](O)[C@H]1O,16.9% [at 11.6 µM]
12,O=C(/C=C/c1ccc(O)cc1)OCC1=C[C@@H](O)[C@@H]2C=CO[C@@H](O[C@@H]3O[C@H](CO)[C@@H](O)[C@H](O)[C@H]3O)[C@H]12,13.5% [at 25.3 µM]
13,C=C1C(=O)OC2CC(C)=C(C(C)CCCO[C@@H]3O[C@H](CO)[C@@H](O)[C@H](O)[C@H]3O)C(O)C12 (stereo not given in full),0.952% [at 25.3 µM]
14,COC(=O)[C@@]1(O)C=CC[C@@H]2[C@@]3(C)C[C@@H](c4ccoc4)OC(=O)[C@H]3CC[C@]21C,0.454% [at 38.5 µM]
15,O=S(=O)(Nc1ccc(C(O)(C(F)(F)F)C(F)(F)F)cc1)c1cccs1,18.9%
16,CC1(C)CCCC2(C)C(CO)C3CCC2C31 (stereo not given),6.38%
17,COc1cc(C2Oc3c(OC)cc(CCCO[C@@H]4O[C@H](CO)[C@@H](O)[C@H](O)[C@H]4O)cc3C2CO)ccc1O (stereo not given in full),0.287% [at 25.3 µM]
18,CO[C@@H](Cc1ccc(OCCc2nc(-c3ccccc3)oc2C)c2ccsc12)C(=O)O,14%
19,COC(=O)C1=CO[C@@H](O[C@@H]2O[C@H](COC(=O)/C=C/c3cc(OC)c(O)c(OC)c3)[C@@H](O)[C@H](O)[C@H]2O)[C@@H]2C(CO)=CC[C@H]12,8.63% [at 25.3 µM]
20,CN(C)c1cccc(-c2c3c(=O)n(-c4ccccc4Cl)[nH]c3cc(=O)n2C)c1,-4.65%

row,Structure (SMILES),"activity change, negative = cytotoxicity"
1,CC(C)C1=CC2=CCC3[C@](C)(CCC[C@@]3(C)C(=O)O)C2CC1=O (stereo not given in full),4.24% [at 38.5 µM]
2,O=C(O)C[C@H]1CCC(=O)[C@@H]1C/C=C\CCOC1OC(CO)C(O)C(O)C1O (stereo not given in full),22.4% [at 38.5 µM]
3,CC(C)CNC(=O)/C=C/CCCCc1ccc2c(c1)OCO2,-0.217% [at 38.5 µM]
4,CC(=O)OC[C@]12[C@H](OC(C)=O)C(=O)[C@@H]3[C@@H](OC(C)=O)[C@@]14O[C@@]3(C)COC(=O)c1cccnc1[C@@H](C)[C@H](C)C(=O)O[C@@H]([C@H](OC(C)=O)[C@@H]2OC(C)=O)[C@]4(C)O,-3.2% [at 25.3 µM]
5,O=C(O[C@H]1[C@@H]2C[C@@H]3OC[C@@](O)([C@H]2[C@H](O[C@@H]2O[C@H](CO)[C@@H](O)[C@H](O)[C@H]2O)O3)[C@@H]1O)c1ccccc1,-3.13% [at 25.3 µM]
6,C[C@@H]1CC[C@]2(C(=O)O)CC[C@]3(C)C(=CCC4[C@]5(C)C(CC[C@]43C)C(C)(C)[C@@H](O)[C@H](O)[C@@H]5O)C2[C@]1(C)O (stereo not given in full),-0.157% [at 25.3 µM]
7,Cc1ccc2c(c1)C=Cc1cc(C)ccc1C2c1cn(Cc2ccc(C(=O)Nc3nn[nH]n3)o2)c(=O)[nH]c1=S,9.93%
8,COC(=O)C1=COC(O[C@@H]2O[C@H](CO)[C@@H](O)[C@H](O)[C@H]2O)/C(=C\COC(=O)c2ccc(OC3OC(CO)C(O)C(O)C3O)c(OC)c2)C1CC(=O)OCCc1ccc(O)cc1 (stereo not given in full),-8.27% [at 11.6 µM]
9,O=C(NN1CCCCC1)c1nn(-c2ccc(Cl)cc2Cl)c(-c2ccc(C#Cc3ccc(C(F)(F)F)cc3)s2)c1CNS(=O)(=O)N1CCCC1,-0.495%
10,CC(/C=C/[C@]1(O)[C@@]2(C)CO[C@@]1(C)C[C@@H](O)C2)=C\C(=O)O[C@@H]1O[C@H](CO)[C@@H](O)[C@H](O)[C@H]1O,12.9% [at 25.3 µM]
11,C=C1CC23CC1(O)CCC2C1=CC2OC(=O)C(C)(C2O)C1C3C(=O)O (stereo not given),-1.69% [at 38.5 µM]
12,CC1C/C=C/C=C\CCCCC(O)C/C=C/C(=O)O1 (stereo not given),-2.15%
13,CC1(C)CCC2(C(=O)OC3OC(COC4OC(CO)C(O)C(O)C4O)C(O)C(O)C3O)CCC3(C)C(=CCC4C5(C)CCC(O)C(C)(C(=O)O)C5CCC43C)C2C1O (stereo not given),3.42% [at 11.6 µM]
14,O=c1ccn([C@@H]2O[C@H](CO)[C@@H](O)[C@H]2O)c(=O)[nH]1,0.326%
15,CC(C)(OC1OC(CO)C(O)C(O)C1O)C1CCC(O)(CO)C2CC(O)C(C)(O)C2C1 (stereo not given),14.2% [at 25.3 µM]
16,C/C(=C/CCC(CO)C1CCC2(C)C3CCC4C(C)(C)C(OC5OC(CO)C(O)C(O)C5O)CC(O)C45CC35CCC12C)COC1OC(CO)C(O)C(O)C1O (stereo not given),-0.0894% [at 25.3 µM]
17,COc1cc(/C=C/C(=O)O[C@H]2[C@H](OC(=O)/C=C/c3cc(OC)c(O)c(OC)c3)O[C@H](CO[C@@H]3O[C@H](CO)[C@@H](O)[C@H](O)[C@H]3O)[C@@H](O)[C@@H]2O)ccc1O,17.6% [at 25.3 µM]
18,COc1ncc(-c2ccc3c(Nc4cc(Oc5cc(F)cc(F)c5)cc(C(=O)O)c4)c(S(=O)(=O)NC4CC4)cnc3c2)c(OC)n1,27.5%
19,C=C(C(=O)OC)C1CCC2(C)C(O[C@@H]3O[C@H](CO)[C@@H](O)[C@H](O)[C@H]3O)CC(=O)C(C)C2C1O (stereo not given in full),1.78% [at 25.3 µM]
20,CCOC(=O)c1c(C)nn(-c2cccc([N+](=O)[O-])c2)c1C,13.2%

# Source: PubChem BioAssay (NCATS)
